# Assay outcomes as filed in PubChem.
# ssDAF-12 act = S. stercoralis DAF-12 activation, primary screen | HEK293 ssDAF-12/GRIP1 lit1-tk-luc reporter, luminescence; % of 3 µM dafachronic acid response | activation, % at 6.8 µM | 370,000 compounds, 1% hits | AID 652126;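 active means activation above the mean over all tested compounds plus 3 SD, cut at about 0.9% in these data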;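 further: 0% = DMSO-only wells and 100% = 3 µM delta7-dafachronic acid wells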
# DAX1 inh-1 = blocks DAX1 repression of SF-1 activated StAR promoter. HEK293T StAR-luciferase reporter, SF-1/DAX-1 repression relief. inhibition, % at 6.8 µM. 370,000 compounds, 1.1% hits. AID 652010;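 active means inhibition above the mean over all tested compounds plus 3 SD, cut at about 3.6% in these data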;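 further: 0% = DAX-1 cells with DMSO and 100% = cells lacking DAX-1 with DMSO; higher inhibition means more luminescence from relief of DAX-1 repression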
# GAA850 FXN act = increases GAA850 frataxin promoter reporter activity. AID 540364. HEK293 lucGAA850 FXN promoter luciferase reporter, 24 h; percent of 10 µM SAHA response. activation, % at 6 µM. 360,000 compounds, 0.56% hits;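 active means activation above the average of all compounds screened plus 3 SD, cutoff fixed separately per campaign, cut at about 7.5% in these data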;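 further: 0% = DMSO wells and 100% = 10 µM SAHA wells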
# hgDAF12 agonist = agonists of H. glycines DAF-12 nuclear receptor | activation, % at 6.8 µM | 370,000 compounds, 1.8% hits | HEK293 GAL4-hgDAF12 UAS-luciferase reporter, agonist luminescence; normalized to butyrate control;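 active means activation above a cutoff set at the mean of all screened compounds plus 3 SD, cut at about 10% in these data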;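 further: 0% = DMSO wells and 100% = sodium butyrate wells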
# DAX1 inh-2 = NR0B1 (DAX1) inhibition; P51843; HEK293 Gal4-DAX1 luciferase reporter, luminescence; inhibition, % at 6.75 µM; 340,000 compounds, 0.99% hits;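 active means inhibition above the mean over all tested compounds plus 3 SD, cut at about 4.2% in these data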;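 further: 0% = DAX1-transfected cells with DMSO and 100% = empty-vector control cells with DMSO; inhibition shows as a rise in luminescence from relieved DAX1 repression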
# Target sequence (P51843 207-470 limits assumed): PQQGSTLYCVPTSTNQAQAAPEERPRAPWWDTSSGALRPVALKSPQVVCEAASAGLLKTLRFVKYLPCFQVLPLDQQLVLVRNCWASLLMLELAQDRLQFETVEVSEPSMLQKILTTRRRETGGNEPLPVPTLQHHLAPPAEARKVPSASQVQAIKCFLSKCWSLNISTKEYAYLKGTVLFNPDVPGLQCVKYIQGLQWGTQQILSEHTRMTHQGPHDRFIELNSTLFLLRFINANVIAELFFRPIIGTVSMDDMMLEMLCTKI
# hcDAF12 agonist = activators of H. contortus DAF-12 nuclear receptor; HEK293 hcDAF-12 lit1-tk-luc reporter, luminescence; 0% DMSO, 100% Δ7-dafachronic acid; activation, % at 6.8 µM; 370,000 compounds, 1.4% hits; AID 652067;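 active means activation above the mean of all tested compounds plus 3 SD, cut at about 5.5% in these data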;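 further: 100% = response to 3 µM Δ7-dafachronic acid high control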
# Active calls of the source: *; . = not tested or not shown. The list is not random: actives were taken first. Their share in the collection is about 4.5%.
SMILES,ssDAF-12 act,DAX1 inh-1,GAA850 FXN act,hgDAF12 agonist,DAX1 inh-2,hcDAF12 agonist
CC1=NN(C(=O)CCc2ccc3c(c2)OCO3)C(O)(C(F)(F)F)C1 (stereo unspecified),9.7*,-1,0,-1,1,-1
Cc1nc2ccccc2nc(=O)c1NNc1ccccc1,0,1,2,9,1,2
O=C(Nc1cccc(Cl)c1)NC1CC2CCC(C1)N2Cc1cccs1 (stereo unspecified),-1,1,-1,0,4.6*,0
COc1ccc(C(=O)Nc2cc(OC)nc(OC)n2)cc1,0,2,3,12*,1,4
CC(C)C(=O)Nc1cccc(NC(=S)NC(=O)c2cccs2)c1,-1,4.1*,2,5,0,1
Fc1ccc(-n2nnc(-c3ccccc3Cl)n2)cc1,-2,-1,0,0,0,-2
Cc1cccc(NC(=O)N2CCC(N(C)CCC(C)C)CC2)c1,-2,0,.,-1,.,-2
COc1ccc(C2C(C#N)=C(C)NC(C)=C2C#N)c(OC)c1,-2,1,1,1,-1,0
COc1ccc(-c2cc(C(=O)N3CCOCC3)no2)cc1,1.3*,3,-2,10,-1,5
COc1ccc(N=C2S/C(=C\c3cc(C)n(C)c3C)C(=O)N2CC(C)C)cc1,-2,-1,6,1,-1,-2
COc1cc(-c2csc(NC3CCCCC3)n2)cc(OC)c1OC,-1,0,1,2,3,0
Oc1ccc(-c2cccc(-c3ccc(O)cc3)n2)cc1,-1,0,0,2,-2,-1
O=C(Nc1ccccc1C(F)(F)F)OCCCN1CCC2(CCC(c3ccccc3)CC2)C1=O (stereo unspecified),-2,-3,.,-2,.,-4
O=[N+]([O-])c1ccc(CSc2nc3ccccc3o2)cc1,1,3.6*,6,12*,1,4
O=C(NC1CCCCN(Cc2cccc(C(F)(F)F)c2)C1=O)c1cccc([N+](=O)[O-])c1 (stereo unspecified),-2,-1,.,-1,.,-1
COc1ccc(NS(=O)(=O)c2ccc(C(=O)NCC3(N4CCOCC4)CCCCC3)cc2)cc1,-1,4,-2,-4,2,-1
Cc1c(-c2nc(N)nc(Nc3ccccc3)n2)oc2ccccc12,0,2,6,11*,2,3
C=CCn1c(SCCOC)nc2c1c(=O)[nH]c(=O)n2C,-1,2,1,-3,1,6.5*
COc1ccc(Cl)cc1-c1cc(C(=O)Nc2ccccc2)[nH]n1,0,4,-3,6,.,3
CCCCn1c2ccc(C)cc2c2nnc(SCCN3CCCCC3)nc21,-2,0,1,-1,0,-3
COC(=O)C1=C(C)N(C)C(=NCC2CC2)NC1c1ccc(F)cc1 (stereo unspecified),0,0,.,2,.,2
Cc1ccsc1/C=N/N1CCN(c2ccccc2)CC1,-1,1,7.8*,7,1,1
O=c1ccn(C2CC(O)C(COC(c3ccccc3)(c3ccccc3)c3ccccc3)O2)c(=O)[nH]1 (stereo unspecified),-1,0,.,1,.,-1
O=C(Nc1cccc(Cl)c1)OCCOc1ccccc1,-1,0,5,4,6.0*,1
O=C(NCc1nnnn1-c1ccc(F)c(F)c1)c1ccc(S(=O)(=O)N2CCOCC2)cc1,-1,-1,1,0,0,-1
SMILES,ssDAF-12 act,DAX1 inh-1,GAA850 FXN act,hgDAF12 agonist,DAX1 inh-2,hcDAF12 agonist
Cc1ccc(NC(=O)CSCC(=O)NCCc2ccccn2)c(C)c1,-2,0,0,2,2,-1
CCCCn1c(O)c(/C=C2\C=Nc3ccccc32)c(=O)[nH]c1=O,0,0,2,4,1,6.0*
Cc1cccc(C(=O)O/N=C(\N)c2ccc(Cl)cc2)c1,1.0*,0,4,5,1,5.6*
Cc1ccsc1/C=N\NC(=O)c1n[nH]c2c1CCC2,1.0*,1,-4,10,-2,6.0*
O=C(CSc1ccc(-c2nc3ccccc3[nH]2)cn1)Nc1ccc(S(=O)(=O)N2CCCC2)cc1,-1,0,-1,0,0,1
NC(N)=N/N=C/c1ccc(OCc2ccccc2)cc1,-1,-1,0,8,-1,-2
O=c1[nH][nH]cc1C=Nc1ccc(Cl)cc1Cl,1.6*,0,1,-1,1,0
Cc1[nH]c2ccccc2c1Cc1nnc(SCC(N)=O)o1,-1,1,0,3,4.7*,5
CSc1nnc(CCNC(=O)OC(C)(C)C)o1,-1,0,0,0,4.5*,-1
O=C(CSc1nnc(-c2cnccn2)n1-c1ccccc1)c1ccc(F)cc1,-1,-1,.,-3,.,-1
Cc1cc2oc(C(=O)NCC(c3ccco3)N3CCCC3)c(C)c2cc1C (stereo unspecified),3.6*,2,0,4,2,3
COc1cccc(C(=O)Nc2ccc3[nH]ncc3c2)c1,0,2,4,11*,3,5
COc1ccc(NC(=O)CCC(=O)Nc2nnc(C3CCCCC3)s2)c(OC)c1,-1,0,0,0,0,-1
Nc1[nH]c(C(=O)c2ccccc2)c(-c2ccc3ccccc3c2)c1C(=O)NC1CC1,-1,0,.,1,.,3
c1ccc(COc2ccc(OCCN3CCCC3)cc2)cc1,-2,1,5,6,-2,1
Cc1cc(C)c2cc(C(=O)N3CCC(N4CCCCC4)CC3)[nH]c2c1,-1,4.3*,2,2,1,0
CC/C(=N/Nc1ccccc1)c1cnnc(-c2ccccc2)n1,-1,1,0,2,0,1
Cc1ccc2[nH]c(O)c(N=Nc3ccccc3C)c2c1,0,0,1,-1,-1,4
CCOC(=O)COc1c(OC)cc(Cl)cc1C1Nc2ccccc2C(=O)N1c1cccc(C)c1 (stereo unspecified),-1,0,-7,0,0,-1
COC(=O)C(C)N1C(=O)S/C(=C/c2cc(C)n(C(C)C)c2C)C1=O (stereo unspecified),-1,2,3,12*,0,2
O=C1[C@H]2[C@@H](c3ccc(F)cc3)N3C(=O)N(c4ccc(Br)cc4)C(=O)[C@@]3(Cc3ccc(Cl)cc3)[C@H]2C(=O)N1C1CCCCC1,0,0,9.5*,0,0,1
OCCCc1cn(Cc2ccccc2)c2ccccc12,-1,0,3,0,0,0
